Source: PubChem
This is a sample that favours compounds with a hit; in the whole collection about 0.5% have one here.
E coli growth-1 = E. coli V3065 growth inhibition, primary screen, counter-screen for AddAB inhibitor project, absorbance, OD600; 18 h; inhibition, % at 11.9 µM; actives 0.27% (n = 330,000); AID 449728, 2010;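 active = inhibition above the campaign's mean inhibition across all tested compounds plus 3 SD, cut at about 9.9% in these data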;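 also: uninfected addAB+ strain grown without phage in ampicillin broth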
phage Ecoli inh = growth loss of phage-infected E. coli, primary screen, RecBCD inhibitor project, absorbance, with phage, HTS; inhibition, % at 11.9 µM; actives 0.26% (n = 360,000); in the data active = inhibition above about 11%
Tat transport = E. coli Tat export inhibitors, primary screen, MC4100, TorA-mCherry reporter, fluorescence, single point | AID 488895, 2010 | actives 0.036% (n = 340,000) | inhibition, % at 10 µM;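 active = mean replicate inhibition at least 50% and at least half of replicates individually reaching 50%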;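 also: exported cargo escapes ClpAP degradation while cytoplasmic cargo is degraded and loses fluorescence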
AddAB inh = growth inhibition of E. coli expressing H. pylori AddAB, primary screen, AddAB inhibitor project, absorbance; inhibition, % at 11.9 µM; actives 0.29% (n = 330,000); AID 435030, 2010; in the data active = inhibition above about 12%
E coli growth-2 = E. coli growth inhibition, primary screen, OD600 | Escherichia coli growth, 23 h; stronger effect = lower value | OD600 absorbance (no concentration beside the values) | actives 0.21% (n = 330,000) | AID 1053175, 2014;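 active = OD600 absorbance below the run mean of sample wells minus 3.6 SD, in any replicate, cut at about 0.56 in these data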
RecBCD conf = growth loss of phage-infected RecBCD+ E. coli, confirmation, RecBCD inhibitor project, absorbance, E. coli V66, T4 gene 2 phage | actives 45% (n = 890) | AID 651982, 2013 | inhibition, % at 11.9 µM | shares compounds with phage Ecoli inh | E. coli V66 + T4 2- phage, growth OD;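 active = mean inhibition over triplicates exceeding the hit threshold derived in the original primary screen, cut at about 11% in these data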
Ecoli viability = E. coli viability inhibition, counter-screen for RecBCD inhibitor project, absorbance, high throughput | shares compounds with phage Ecoli inh | absorbance (OD) growth | inhibition, % at 11.9 µM | actives 29% (n = 890); in the data active = inhibition above about 20%;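 also: E. coli strain V66 grown with compound alone and no phage infection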
AddAB phage OD = growth loss of phage-infected AddAB-carrying E. coli, confirmation, counter-screen for RecBCD inhibitor project, absorbance, E. coli V3065, T4 phage. shares compounds with phage Ecoli inh. E. coli expressing H. pylori AddAB + T4 phage, OD growth; gene 2 mutant T4, recBCD-deleted host. inhibition, % at 11.9 µM. actives 45% (n = 890). AID 651984, 2013;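 active = mean inhibition above the solvent-only control wells' mean plus 3 SD, cut at about 22% in these data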;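 also: higher means less bacterial growth from phage killing when AddAB is blocked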
Hits are given with their value; n = inactive; x = not tested or not shown.

SMILES	E coli growth-1	phage Ecoli inh	Tat transport	AddAB inh	E coli growth-2	RecBCD conf	Ecoli viability	AddAB phage OD
COc1ccc(-c2oc3ccccc3c(=O)c2OC(C)=O)cc1	12	11	n	n	n	n	n	n
CN(C)c1ccc(C=c2c3ccccc3n3c2c2c([n+]3C)CCCC2)cc1	x	62	n	x	x	72	97	101
CCn1cc(C(=O)NCC(C)C)c(=O)c2cc(F)c(N3CCN(C(=O)c4ccco4)CC3)cc21	n	n	n	n	n	x	x	x
O=[N+]([O-])c1ccc2nc(-c3ccc(Cl)cc3)[nH]c2c1	n	11	n	n	n	n	n	n
O=[N+]([O-])c1ccc(-c2nc(Cl)c3c(n2)CCCC3)o1	x	97	x	x	x	76	97	100
CN(C)CCn1nnnc1SCC1=C(C(=O)O)N2C(=O)[C@@H](NC(=O)Cc3csc(N)n3)[C@H]2SC1	n	99	n	n	x	103	105	51
COC(=O)C1N2C(=O)C(NC(=O)COc3ccccc3)C2SC1(C)C (stereo unspecified)	x	x	x	x	n	x	x	x
C[n+]1c2n(c3ccccc31)N=C(c1ccccc1)CS2	n	n	n	n	n	x	x	x
CCCCC(=O)NC(c1cccc([N+](=O)[O-])c1)c1ccc2cccnc2c1O (stereo unspecified)	x	19	n	x	n	16	n	25
Cc1ccc(/C=C/C(=O)c2ccccc(=O)c2O)c(C)c1	n	13	n	n	n	n	n	n
CC(=O)Nc1ccc(Sc2ccc([N+](=O)[O-])o2)cc1	x	21	n	x	n	15	n	72
CC(C)CC(NC(=O)OC(C)(C)C)c1cn(C(CCCCNC(=O)OC(C)(C)C)C(=O)N2CCN(C(=O)OC(C)(C)C)CC2)nn1 (stereo unspecified)	x	x	x	x	n	x	x	x
Cc1onc(-c2ccccc2)c1C(=O)NN=Cc1cc(Cl)cc(Cl)c1O	x	11	x	x	x	n	n	n
COc1cccc(-c2cnc(C(O)c3ccc(F)c(C)c3)[nH]2)c1 (stereo unspecified)	x	12	x	x	x	n	n	n
COC(=O)c1ccc(NC(=O)Nc2cccc(F)c2)cc1	n	12	n	n	n	n	n	n
Cc1cccc(N=Nc2ccc(O)c3ncccc23)c1	n	16	n	n	n	n	n	n
CCOC(=O)C1CN(c2cc3c(cc2F)c(=O)c(C(=O)O)cn3CC)OC1C(=O)OCC (stereo unspecified)	n	n	n	n	n	x	x	x
Cn1ccc(=O)c2cc([N+](=O)[O-])ccc21	x	15	x	x	x	n	n	99
O=C(/C=C/c1ccc([N+](=O)[O-])cc1)c1cccs1	n	n	n	n	n	x	x	x
CCCSc1ccc(C2N[C@@](Cc3ccccc3)(C(=O)OC)C3C(=O)N(C)C(=O)C23)cc1 (stereo partly specified)	x	x	x	x	n	x	x	x
CC(C)C[C@H]1CNC(=S)N1C[C@H]1CCCN1C[C@H](Cc1ccccc1)N1C[C@H](Cc2ccc(O)cc2)N(CC2CCCCC2)C1=S	x	11.7	x	x	x	n	n	n
COc1cc(C(=O)N=c2sccn2C)c([N+](=O)[O-])cc1OC	x	n	n	x	n	x	x	x
O=C(CCCc1ccccc1)NCc1cn2ccsc2n1	n	96	n	n	n	n	n	n
CC(NC(=O)Nc1cccc([N+](=O)[O-])c1)(C(F)(F)F)C(F)(F)F	n	14	n	n	n	n	n	n
CCC[C@@H](CN1CCC[C@H]1CN1C(N)=NC[C@@H]1Cc1ccccc1)N1C[C@@H]([C@H](C)CC)N(CCc2ccc(Cl)c(Cl)c2)C1=N	n	x	n	n	x	x	x	x
SMILES	E coli growth-1	phage Ecoli inh	Tat transport	AddAB inh	E coli growth-2	RecBCD conf	Ecoli viability	AddAB phage OD
CCN1C(=NCCc2ccc([N+](=O)[O-])cc2)NC(c2ccccc2)C(C(=O)OC)C1C (stereo unspecified)	x	x	x	x	n	x	x	x
C[C@@]12C(=O)N(CC3CC3)CC(=O)N1C(C=Cc1ccccc1)C1C(=O)N(c3ccccc3)C(=O)C12 (stereo partly specified)	x	x	x	x	n	x	x	x
C=C1C(=O)OC2C(O)C(C)=CC(=O)C=C(C)CC(OC(=O)C(C)=CC)C12 (stereo unspecified)	x	x	x	x	n	x	x	x
O=C(Nc1cccc(F)c1)Nc1cccc(Cl)c1	n	14.3	n	n	0.412	13.3	n	n
O=c1c(O)c(-c2cccs2)oc2ccc(Cl)cc12	n	13.5	n	n	n	n	n	n
O=C(NNC(=O)c1ccc2ccccc2c1O)Nc1ccc(F)cc1	n	12	n	n	n	n	n	n
CC(C)(C)c1ccc(C=CC(=O)c2ccc(NC3=NCCCS3)cc2)cc1	x	x	x	x	n	x	x	x
COc1ccc(Cc2noc(CN(C)CC3(N4CCOCC4)CCCCC3)n2)cc1OC	n	94.1	n	n	n	n	n	n
NC(=S)NN=Cc1nccc2c(C(F)(F)F)cccc12	x	16	x	x	x	18	21	22
CCCC(=O)Nc1cc(=O)n(C)c(=O)n1C	n	52.9	n	n	n	n	n	n
O=[N+]([O-])c1ccc(C=NN=Cc2ccc([N+](=O)[O-])o2)o1	x	x	x	x	n	x	x	x
Oc1c(C(Nc2cccc(C(F)(F)F)c2)c2ccncc2)ccc2cccnc12 (stereo unspecified)	n	n	n	n	n	x	x	x
CCCC(C#Cc1ccsc1)=C1c2ccccc2C(=O)N1c1ccccc1	x	x	x	x	n	x	x	x
COc1cc(C=NNC(=O)c2ccncc2)ccc1OC(=O)c1ccccc1Cl	x	x	x	x	n	x	x	x
CC(=NNc1nc2ccccc2s1)c1ccncn1	x	27	n	x	x	17	n	25
CC(=NNC(=O)Cn1cnc2ccccc21)c1cccs1	x	x	x	x	n	x	x	x
Cc1cc(C=Nn2c(COc3ccccc3)nc3ccccc3c2=O)c(O)c([N+](=O)[O-])c1	x	x	x	x	n	x	x	x
CC(=O)NC(c1ccc(Cl)cc1Cl)c1ccc2cccnc2c1O (stereo unspecified)	x	24.3	n	x	x	16.8	20.4	n
CC(=NN=C(N)N)c1cccc(Cl)c1	x	x	x	x	n	x	x	x
O=C(C1=CC(c2coc3ccccc3c2=O)CC(OCc2ccc(CO)cc2)O1)N1CCN(Cc2ccc3c(c2)OCO3)CC1 (stereo unspecified)	x	x	x	x	n	x	x	x
Cc1cn([C@H]2C[C@H](O)[C@@H](COS(=O)(=O)O)O2)c(=O)[nH]c1=O	n	n	n	n	x	x	x	x
CN1CCN(C(=O)/C=C/c2ccc([N+](=O)[O-])o2)CC1	x	17.4	n	x	0.427	12.4	n	81.9
Cn1cccc1C=Nn1c(-c2ccco2)n[nH]c1=S	x	x	x	x	n	x	x	x
CC1CN(N=Cc2ccc([N+](=O)[O-])o2)C(=N)O1 (stereo unspecified)	x	45.8	n	x	0.065	85.1	101.7	102.9
